Legend:
[1] = molecular target: T1, Phosphorylase b kinase gamma catalytic chain, liver/testis isoform (Homo sapiens) (UniProt P15735); conditions: at 1 µM
T1 sequence (whole entry): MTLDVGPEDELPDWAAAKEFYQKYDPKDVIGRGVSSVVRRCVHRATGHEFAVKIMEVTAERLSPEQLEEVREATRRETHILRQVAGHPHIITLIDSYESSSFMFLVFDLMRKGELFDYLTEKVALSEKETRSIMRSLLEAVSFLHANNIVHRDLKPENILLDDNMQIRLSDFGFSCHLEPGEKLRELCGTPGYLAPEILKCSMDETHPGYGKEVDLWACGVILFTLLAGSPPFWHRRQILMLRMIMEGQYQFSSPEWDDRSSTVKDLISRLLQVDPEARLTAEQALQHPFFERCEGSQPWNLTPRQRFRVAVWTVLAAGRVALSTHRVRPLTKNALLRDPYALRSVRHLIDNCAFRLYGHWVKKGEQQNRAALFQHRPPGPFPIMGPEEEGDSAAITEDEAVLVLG

[2] = molecular target: T1, Phosphorylase b kinase gamma catalytic chain, liver/testis isoform (Homo sapiens); conditions: at 10 µM
[3] = molecular target: Serine/threonine-protein kinase pim-1 (Homo sapiens) (UniProt P11309); conditions: at 10 µM
Chain of Serine/threonine-protein kinase pim-1 (Homo sapiens) (P11309 whole entry, looked up): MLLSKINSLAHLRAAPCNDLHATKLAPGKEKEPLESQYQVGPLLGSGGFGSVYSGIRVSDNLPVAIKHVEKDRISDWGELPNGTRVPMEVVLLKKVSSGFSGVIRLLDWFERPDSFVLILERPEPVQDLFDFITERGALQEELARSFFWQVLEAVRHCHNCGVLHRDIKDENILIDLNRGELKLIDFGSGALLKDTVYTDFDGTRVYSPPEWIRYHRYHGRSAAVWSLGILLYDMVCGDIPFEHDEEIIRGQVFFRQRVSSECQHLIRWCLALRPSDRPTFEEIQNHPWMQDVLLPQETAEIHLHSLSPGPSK

[4] = molecular target: Serine/threonine-protein kinase pim-2 (Homo sapiens) (UniProt Q9P1W9); conditions: at 1 µM
Chain of Serine/threonine-protein kinase pim-2 (Homo sapiens) (Q9P1W9 whole entry, looked up): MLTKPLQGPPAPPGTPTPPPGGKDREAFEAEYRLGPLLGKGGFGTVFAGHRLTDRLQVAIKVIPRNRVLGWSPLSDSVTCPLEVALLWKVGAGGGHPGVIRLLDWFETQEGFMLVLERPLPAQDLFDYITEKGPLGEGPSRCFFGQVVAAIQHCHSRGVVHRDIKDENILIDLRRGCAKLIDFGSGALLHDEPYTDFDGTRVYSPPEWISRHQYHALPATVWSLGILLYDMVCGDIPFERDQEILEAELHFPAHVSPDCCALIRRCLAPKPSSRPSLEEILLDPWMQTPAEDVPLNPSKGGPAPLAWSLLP

[5] = molecular target: Serine/threonine-protein kinase pim-2 (Homo sapiens) (UniProt Q9P1W9); conditions: at 10 µM
[6] = molecular target: Serine/threonine-protein kinase pim-3 (Homo sapiens) (UniProt Q86V86); conditions: at 1 µM
[7] = molecular target: Serine/threonine-protein kinase pim-3 (Homo sapiens) (UniProt Q86V86); conditions: at 10 µM
[8] = molecular target: Serine/threonine-protein kinase PLK1 (Homo sapiens) (UniProt P53350); conditions: at 1 µM
Chain of Serine/threonine-protein kinase PLK1 (Homo sapiens) (P53350 whole entry): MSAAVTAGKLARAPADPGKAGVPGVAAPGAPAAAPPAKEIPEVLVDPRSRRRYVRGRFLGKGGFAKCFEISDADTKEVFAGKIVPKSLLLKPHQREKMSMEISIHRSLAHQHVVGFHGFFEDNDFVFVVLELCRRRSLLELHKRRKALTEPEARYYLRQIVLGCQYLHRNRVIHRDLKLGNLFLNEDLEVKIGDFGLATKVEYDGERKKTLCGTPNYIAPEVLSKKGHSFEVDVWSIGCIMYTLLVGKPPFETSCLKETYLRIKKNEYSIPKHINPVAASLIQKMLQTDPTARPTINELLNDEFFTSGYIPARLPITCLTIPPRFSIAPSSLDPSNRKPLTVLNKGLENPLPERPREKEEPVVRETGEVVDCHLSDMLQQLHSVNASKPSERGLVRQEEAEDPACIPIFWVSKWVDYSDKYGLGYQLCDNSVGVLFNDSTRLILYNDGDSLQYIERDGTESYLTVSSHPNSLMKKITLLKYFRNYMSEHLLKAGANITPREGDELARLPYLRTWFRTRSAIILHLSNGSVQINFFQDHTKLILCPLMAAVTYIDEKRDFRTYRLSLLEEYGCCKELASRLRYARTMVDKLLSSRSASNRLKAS

[9] = molecular target: Serine/threonine-protein kinase PLK1 (Homo sapiens) (UniProt P53350); conditions: at 10 µM
[10] = molecular target: T2, cAMP-dependent protein kinase catalytic subunit PRKX (Homo sapiens) (UniProt P51817); conditions: at 1 µM
T2 sequence (whole entry): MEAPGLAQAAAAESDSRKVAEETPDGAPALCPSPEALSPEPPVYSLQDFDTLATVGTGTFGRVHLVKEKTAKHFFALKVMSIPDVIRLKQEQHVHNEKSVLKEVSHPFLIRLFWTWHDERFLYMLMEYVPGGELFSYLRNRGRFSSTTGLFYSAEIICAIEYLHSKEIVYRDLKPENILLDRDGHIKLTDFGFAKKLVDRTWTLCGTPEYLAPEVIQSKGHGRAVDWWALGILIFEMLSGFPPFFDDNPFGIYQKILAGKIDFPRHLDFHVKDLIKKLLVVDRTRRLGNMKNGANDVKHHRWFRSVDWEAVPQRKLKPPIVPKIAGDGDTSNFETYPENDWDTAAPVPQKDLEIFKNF

[11] = molecular target: T2, cAMP-dependent protein kinase catalytic subunit PRKX (Homo sapiens); conditions: at 10 µM
[12] = molecular target: Rho-associated protein kinase 1 (Homo sapiens) (UniProt Q13464); conditions: at 1 µM
Chain of Rho-associated protein kinase 1 (Homo sapiens) (Q13464 2-1354 limits assumed): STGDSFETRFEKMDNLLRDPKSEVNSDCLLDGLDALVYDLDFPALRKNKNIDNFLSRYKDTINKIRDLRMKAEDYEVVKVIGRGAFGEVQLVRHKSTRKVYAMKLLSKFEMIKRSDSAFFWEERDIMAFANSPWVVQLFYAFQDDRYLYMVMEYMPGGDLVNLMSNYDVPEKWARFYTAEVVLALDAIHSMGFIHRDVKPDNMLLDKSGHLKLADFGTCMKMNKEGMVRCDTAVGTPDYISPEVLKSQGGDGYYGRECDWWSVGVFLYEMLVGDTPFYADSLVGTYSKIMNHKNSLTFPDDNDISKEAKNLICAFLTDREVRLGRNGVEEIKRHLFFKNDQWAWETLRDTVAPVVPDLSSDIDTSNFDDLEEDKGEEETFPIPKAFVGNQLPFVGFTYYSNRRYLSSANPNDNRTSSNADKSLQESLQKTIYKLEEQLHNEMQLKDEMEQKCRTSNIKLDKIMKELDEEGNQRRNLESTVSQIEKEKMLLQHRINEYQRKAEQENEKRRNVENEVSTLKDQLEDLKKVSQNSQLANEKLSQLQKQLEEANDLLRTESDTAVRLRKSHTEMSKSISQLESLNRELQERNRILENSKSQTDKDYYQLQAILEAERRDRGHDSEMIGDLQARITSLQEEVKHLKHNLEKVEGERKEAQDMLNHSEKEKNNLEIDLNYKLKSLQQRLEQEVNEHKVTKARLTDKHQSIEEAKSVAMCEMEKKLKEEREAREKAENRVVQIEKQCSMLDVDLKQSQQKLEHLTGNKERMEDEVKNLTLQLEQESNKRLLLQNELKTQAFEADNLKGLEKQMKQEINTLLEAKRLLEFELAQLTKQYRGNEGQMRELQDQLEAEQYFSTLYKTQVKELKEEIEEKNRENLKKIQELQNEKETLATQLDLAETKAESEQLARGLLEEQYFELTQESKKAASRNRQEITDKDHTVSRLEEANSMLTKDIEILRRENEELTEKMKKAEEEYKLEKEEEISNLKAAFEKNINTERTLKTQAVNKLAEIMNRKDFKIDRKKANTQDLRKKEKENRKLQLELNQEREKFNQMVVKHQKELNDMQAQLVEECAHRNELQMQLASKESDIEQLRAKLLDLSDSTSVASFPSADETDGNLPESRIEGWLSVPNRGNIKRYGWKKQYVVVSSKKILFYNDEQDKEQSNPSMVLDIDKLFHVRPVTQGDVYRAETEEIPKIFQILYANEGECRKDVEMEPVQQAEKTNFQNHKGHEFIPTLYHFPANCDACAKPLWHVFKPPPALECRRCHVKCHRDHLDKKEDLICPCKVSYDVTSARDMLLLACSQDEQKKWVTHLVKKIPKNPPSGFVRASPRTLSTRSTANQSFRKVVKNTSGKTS

[13] = molecular target: Rho-associated protein kinase 1 (Homo sapiens) (UniProt Q13464); conditions: at 10 µM
[14] = molecular target: Serine/threonine-protein kinase pim-1 (Homo sapiens) (UniProt P11309); conditions: at 1 µM
[15] = molecular target: Serine/threonine-protein kinase PLK3 (Homo sapiens) (UniProt Q9H4B4); conditions: at 1 µM
[16] = molecular target: Serine/threonine-protein kinase PLK3 (Homo sapiens) (UniProt Q9H4B4); conditions: at 10 µM
[17] = molecular target: Protein-tyrosine kinase 2-beta (Homo sapiens) (UniProt Q14289); conditions: at 1 µM
Chain of Protein-tyrosine kinase 2-beta (Homo sapiens) (Q14289 whole entry, looked up): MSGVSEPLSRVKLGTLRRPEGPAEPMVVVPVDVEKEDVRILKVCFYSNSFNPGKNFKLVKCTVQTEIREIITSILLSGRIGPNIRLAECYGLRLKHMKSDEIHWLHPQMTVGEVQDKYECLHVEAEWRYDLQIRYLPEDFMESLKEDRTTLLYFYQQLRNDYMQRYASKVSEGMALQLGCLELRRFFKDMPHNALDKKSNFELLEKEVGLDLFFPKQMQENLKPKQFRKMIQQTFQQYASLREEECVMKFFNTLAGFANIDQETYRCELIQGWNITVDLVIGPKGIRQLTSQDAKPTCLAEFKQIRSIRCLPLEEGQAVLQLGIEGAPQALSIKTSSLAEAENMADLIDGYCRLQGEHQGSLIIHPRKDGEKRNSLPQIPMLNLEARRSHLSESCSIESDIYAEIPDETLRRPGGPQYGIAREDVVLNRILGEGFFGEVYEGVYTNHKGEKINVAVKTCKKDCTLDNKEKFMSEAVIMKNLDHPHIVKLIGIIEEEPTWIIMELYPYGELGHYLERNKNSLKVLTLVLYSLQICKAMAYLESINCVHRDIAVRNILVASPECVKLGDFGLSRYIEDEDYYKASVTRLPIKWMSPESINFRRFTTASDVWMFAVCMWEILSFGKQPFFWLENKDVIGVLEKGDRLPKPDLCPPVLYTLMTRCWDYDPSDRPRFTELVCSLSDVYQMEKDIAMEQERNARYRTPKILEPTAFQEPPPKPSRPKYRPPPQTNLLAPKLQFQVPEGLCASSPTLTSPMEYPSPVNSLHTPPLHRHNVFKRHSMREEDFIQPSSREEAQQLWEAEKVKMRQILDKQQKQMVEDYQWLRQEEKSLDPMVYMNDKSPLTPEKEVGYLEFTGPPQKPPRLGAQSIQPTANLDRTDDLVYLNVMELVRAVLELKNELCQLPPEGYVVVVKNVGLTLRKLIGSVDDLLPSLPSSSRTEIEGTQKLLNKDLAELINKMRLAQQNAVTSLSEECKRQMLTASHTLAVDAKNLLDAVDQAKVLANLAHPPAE

[18] = molecular target: Protein-tyrosine kinase 2-beta (Homo sapiens) (UniProt Q14289); conditions: at 10 µM
[19] = molecular target: Receptor-interacting serine/threonine-protein kinase 2 (Homo sapiens) (UniProt O43353); conditions: at 1 µM
Chain of Receptor-interacting serine/threonine-protein kinase 2 (Homo sapiens) (O43353 whole entry): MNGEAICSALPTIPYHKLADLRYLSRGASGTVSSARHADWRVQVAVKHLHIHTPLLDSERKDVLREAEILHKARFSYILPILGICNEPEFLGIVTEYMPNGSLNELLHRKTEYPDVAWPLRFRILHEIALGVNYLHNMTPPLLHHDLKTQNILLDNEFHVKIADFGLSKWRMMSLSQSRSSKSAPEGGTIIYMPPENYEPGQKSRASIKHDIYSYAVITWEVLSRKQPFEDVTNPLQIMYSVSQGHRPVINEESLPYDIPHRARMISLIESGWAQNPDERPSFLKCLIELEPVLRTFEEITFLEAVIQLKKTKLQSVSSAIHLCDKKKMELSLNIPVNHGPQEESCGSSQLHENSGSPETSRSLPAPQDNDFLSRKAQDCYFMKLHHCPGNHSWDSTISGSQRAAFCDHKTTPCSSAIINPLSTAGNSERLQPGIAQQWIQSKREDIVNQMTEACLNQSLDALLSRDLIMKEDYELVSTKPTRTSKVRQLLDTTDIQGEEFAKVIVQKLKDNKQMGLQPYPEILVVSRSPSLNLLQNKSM

[20] = molecular target: Receptor-interacting serine/threonine-protein kinase 2 (Homo sapiens) (UniProt O43353); conditions: at 10 µM

Structure (SMILES) | residual activity [1] [%] | residual activity [2] [%] | residual activity [3] [%] | residual activity [4] [%] | residual activity [5] [%] | residual activity [6] [%] | residual activity [7] [%] | residual activity [8] [%] | residual activity [9] [%] | residual activity [10] [%] | residual activity [11] [%] | residual activity [12] [%] | residual activity [13] [%] | residual activity [14] [%] | residual activity [15] | residual activity [16] [%] | residual activity [17] [%] | residual activity [18] [%] | residual activity [19] [%] | residual activity [20] [%]
CN(C)S(=O)(=O)c1ccc2c(c1)/C(=C/c1cc3c([nH]1)CCCC3)C(=O)N2 | 48 | 46 | 86 | 123 | 121 | 93 | 94 | 96 | 95 | 95 | 91 | 132 | 100 | – | – | – | – | – | – | –
O=C1NC(=O)c2c1c1c3ccccc3[nH]c1n1cncc21 | 95 | 70 | 2 | 5 | 0 | 14 | 17 | 62 | 60 | 80 | 75 | – | 96 | 6 | 55% (inactive) | 31 | 32 | 19 | 79 | 72
CC(C)(C)n1nc(Cc2cccc3ccccc23)c2c(N)ncnc21 | 98 | 109 | 106 | 114 | – | 96 | 95 | 99 | 75 | 98 | 75 | 114 | 125 | 77 | 94% (inactive) | 97 | 89 | 29 | 27 | 17
O=C1Cc2c([nH]c3ccc(Br)cc23)-c2ccccc2N1 | 120 | 89 | 56 | 100 | 79 | 83 | 79 | 76 | 75 | – | – | – | – | 75 | 95% (inactive) | 83 | 89 | 58 | 49 | 22
O=C(c1ccccc1)c1ccc(N2CCOCC2)cc1O | 84 | 113 | 81 | – | – | – | – | 93 | 75 | 86 | 94 | – | 121 | 76 | 91% (inactive) | 88 | 130 | – | 99 | 87
NC(=O)c1ccc(-c2nc(-c3ccc4c(c3)OCCO4)c(-c3ccccn3)[nH]2)cc1 | 90 | 93 | – | – | – | 96 | 97 | 81 | 71 | 82 | 86 | 118 | 90 | – | – | – | – | – | 55 | 18
O=c1cc(N2CCOCC2)oc2c1ccc1ccccc12 | 90 | 89 | 13 | 87 | 45 | 92 | 55 | 56 | 11 | 97 | 96 | – | – | 55 | 99% (inactive) | 68 | 130 | 100 | 86 | 83
CC(C)[C@H](CO)Nc1nc(Nc2cc(N)cc(Cl)c2)c2ncn(C(C)C)c2n1 | 119 | 97 | 86 | – | – | – | – | 50 | 9 | – | 88 | – | 84 | 95 | 99% (inactive) | 77 | 59 | 7 | 85 | 77
CCCC(=O)Oc1ccc2[nH]c(C(=O)c3cc4ccccc4[nH]3)cc2c1 | 95 | 96 | 121 | – | 98 | 93 | 96 | 86 | 58 | 88 | 92 | 103 | 128 | 101 | 93% (inactive) | 85 | 122 | 85 | 91 | 89
CCN(CC)CCNC(=O)c1c(C)[nH]c(/C=C2\C(=O)Nc3ccc(Cl)cc32)c1C | 8 | 2 | – | – | – | – | 75 | – | 55 | 63 | 37 | – | – | – | – | – | 15 | 3 | 62 | 27
Nc1nc(Nc2ccc(S(N)(=O)=O)cc2)nn1C(=O)c1c(F)cccc1F | 100 | 107 | 52 | 99 | 73 | 99 | 102 | – | – | – | – | 65 | 16 | 71 | – | – | 55 | 14 | 62 | 41
NC(=O)Nc1sc(-c2ccc(F)cc2)cc1C(N)=O | 105 | 69 | 43 | 93 | 60 | – | – | – | – | 85 | 55 | – | 101 | 95 | 88% (inactive) | 81 | 56 | 10 | 67 | 29
COc1ccc(CNC(=O)Nc2ncc([N+](=O)[O-])s2)cc1 | 122 | 107 | 109 | 134 | 135 | – | – | 64 | 76 | 55 | 59 | – | – | 116 | – | – | 72 | 77 | 79 | 81
Nc1ncnc2[nH]nc(Nc3ccc(F)cc3)c12 | 102 | 99 | 53 | 133 | 99 | – | 69 | – | 77 | – | 21 | 128 | 101 | 115 | 103% (inactive) | 94 | 101 | 79 | 46 | 21
O=C1NC(=O)C(c2cn(CCCO)c3ncccc23)=C1c1cnccn1 | 97 | – | 50 | 49 | 43 | 46 | 16 | 87 | 82 | – | – | – | – | 72 | – | – | 100 | 79 | 94 | 87
COc1ccc(Cl)cc1NC(=O)Nc1cc(C)nc2ccccc12 | 92 | 53 | 97 | – | – | 96 | 99 | 95 | 82 | – | 55 | – | – | 87 | 96% (inactive) | 93 | – | 85 | 99 | 93
